Reference: PubChem BioAssay

assay: changes in parasitized red cell lysis, either direction – P. falciparum Indochina, OD700, 3 h, PSAC antagonist project, primary screen (AID 1156); conditions: P. falciparum-infected erythrocytes, osmotic lysis, higher = more signal, called active from +8 up or from −8 down

z-score, inactive:
COCCCNC(=O)[C@@]1(Sc2ccc(C)cc2)CC(=O)N(Cc2ccccc2)[C@@H]1c1ccc(CO)cc1I 0.533
COC(=O)[C@H](C)NC(=O)CCC1CC(OC(=O)NCCc2ccc(F)cc2)CC2(CCCC(COC(=O)NCC(c3ccccc3)c3ccccc3)O2)O1 (stereo partly specified) -0.286
COc1ccccc1CN1C(=O)c2ccccc2[C@@H](C(=O)NCC(F)(F)F)[C@@H]1c1ccc(CO)cc1 -0.114
Cc1cc2c(c(=O)o1)[C@H](O)[C@H]1O[C@H]1C2=O 0.716
CCN(CC)c1ccc(N2CC=CC34O[C@@H]5/C=C\CCC(C)OC(=O)C5[C@H]3C(=O)N(CCCO)[C@@H]4C2=O)cc1 (stereo partly specified) -0.0086
O=C1O[C@@H](c2ccccc2)[C@@H](c2ccccc2)N2[C@@H](c3ccccc3OCCO)[C@]3(C(=O)Nc4ccc(C#CCCO)cc43)[C@@H](C(=O)O)[C@H]12 0.152
COc1ccc([Si](C)(C)[C@@H]2[C@@H](CC(=O)N3CCC[C@H]3CO)O[C@]3(C(=O)N(Cc4cccc(N5CCC5=O)c4)c4ccccc43)[C@H]2C)cc1 -0.745
CC(C)(C)N1CC=CC23O[C@@H]4C=CCCOC(=O)C4[C@H]2C(=O)N(CCCCCO)[C@@H]3C1=O (stereo partly specified) 1.98
COc1cccc([C@@H]2Oc3ccc(Br)cc3C(=O)[C@H]2O)c1 -0.0836
CO[C@H]1COC(=O)[C@@H]2CCCN2C(=O)CC=C[C@@H](C)[C@H](OC)COC(=O)CC=C[C@@H]1C -0.464
CC(CCN1CCc2nc(-c3ccccc3)c(-c3ccccc3)cc2C1)=NO[C@H](C)c1cn([C@@H]2COC[C@H]2O)nn1 1.56
COC(=O)[C@H]1COC(c2ccc(OCCCO)cc2)=N1 0.0031
O=C1[C@H]2[C@H]3[C@H](O)[C@H](O)CC(=NOC[C@@H](O)COCc4ccco4)[C@H]3CC[C@H]2C(=O)N1Cc1ccc2c(c1)OCO2 0.107
CC[C@@H](c1ccccc1)n1c(=O)n2n(c1=O)[C@H]1[C@H](O)[C@@H]3O[C@@H]3C(=NOCC=C(C)CCC=C(C)C)[C@H]1CC2 0.0313
C[C@@H](c1ccccc1)N1C(=O)[C@H]2[C@H]3[C@H](O)[C@H](O)CC(=NOC[C@@H](O)COCc4ccco4)[C@@H]3CC[C@H]2C1=O -0.478
CO[C@H]1O[C@H](CO)[C@@H](OC(=O)Nc2ccc3c(c2)OCO3)[C@H](OC(=O)Nc2ccccc2-c2ccccc2)[C@@H]1OC(=O)Nc1ccccc1-c1ccccc1 0.433
NCCCCCNC(=O)[C@@H]1C[C@@H]2C(=O)N3CCC[C@H]3C(=O)N2[C@@H]1c1cccc(OCCO)c1 0.744
C[C@@H]1C=CCC(=O)OC[C@H](C)C(=O)N2CCC[C@H]2C(=O)OC1 1.11
CCCC=C(CCC)[C@@H](NC(=O)c1ccc(-c2ccccc2)cc1)c1ccc(C(=O)OC)cc1 -0.104
CCOC(=O)[C@H](Cc1ccccc1)NC(=O)CCC1CC(OC(=O)NCc2ccc3c(c2)OCO3)CC2(CCCC(COC(=O)NCC3CCCCC3)O2)O1 (stereo partly specified) -0.235
COc1ccc(COC(=O)NN=C2C[C@@H](O)[C@@H](O)[C@@H]3[C@@H]4C(=O)N(c5ccc(F)cc5F)C(=O)[C@@H]4CC[C@@H]23)cc1 1.15
CC(C)[C@@H](OCc1ccccc1)[C@H](C)C=NO[C@H](C)c1cn([C@H](CO)Cc2ccccc2)nn1 -0.525
COC(=O)[C@H](C)NC(=O)CCC1CC(OC(=O)NCc2cccc3ccccc23)CC2(CCCC(COC(=O)NCCc3ccc(Cl)cc3)O2)O1 (stereo partly specified) -0.801
COc1ccc(-c2nc3c(c4c2C[C@H](C)OC4)CN(CCC(C)C)CC3)cc1 0.511
O=C(NN=C1C[C@@H](O)[C@@H](O)[C@@H]2[C@@H]3C(=O)N(c4cccc(Oc5ccccc5)c4)C(=O)[C@@H]3CC[C@H]12)OCc1ccccc1 2.32
CCOC(=O)CCN1C(=O)[C@H]2[C@H]3[C@H](O)[C@H](O)CC(=NNC(=O)OCc4ccc(OC)cc4)[C@@H]3CC[C@H]2C1=O -0.495
CCN1C(=O)[C@H]2[C@H]3[C@H](O)C=CC(=O)[C@@H]3CC[C@H]2C1=O -0.795
C=C(CCCC)C(=O)CC[C@@H](OC(C)=O)c1cccc(OCCO)c1 -1.27
O=C1C[C@]2(c3ccc([N+](=O)[O-])cc3)C(=O)N(CCN3CCOCC3)c3cc(CO)ccc3[C@H]2N1CC12CC3CC(CC(C3)C1)C2 1.68
[N-]=[N+]=NCc1ccccc1[C@@H]1OC(c2ccc(OCCCO)cc2)=N[C@]1(Cc1ccccc1)C(=O)N1CCOCC1 2.49
CC(C)N1CC=CC23O[C@@H]4C=CCCOC(=O)C4[C@H]2C(=O)N(CCCCCCO)[C@@H]3C1=O (stereo partly specified) 0.799
CCCNC(=O)[C@@H]1c2ccccc2C(=O)N(Cc2ccccc2Cl)[C@H]1c1ccc(CO)cc1 0.621
CCN1C(=O)[C@H]2[C@H]3[C@H](O)[C@H](O)CC(=NOCc4ccccc4)[C@H]3CC[C@H]2C1=O -0.824
C[C@H](c1ccccc1)N1C(=O)[C@H]2[C@H]3[C@H](O)[C@H](O)CC(=O)[C@@H]3CC[C@H]2C1=O 0.151
COC(=O)C1=C(C)[C@@H](O)[C@@H](C)[C@H](c2c(OC)c(OC)c(C)c(OC)c2OC)O1 0.336
CC(=O)OC[C@H]1O[C@H](CC=NOC[C@@H](C)[C@H](OCc2ccccc2)C(C)C)C=C[C@@H]1OC(C)=O 0.712
